Results published in PubChem BioAssay AID1159580 (chemical genetic matrix, 2015).
Values joined by “and” are separate entries in the source; they are usually repeats but may differ in a detail not shown here. Identical values can stand only once. In all, about 5,500 compounds went through this assay and about 2,000 (36%) were called active. Not shown: some 18% with an inconclusive outcome. Rule as the data show it: active = normalized growth mostly below about 0.91 (no sharp cut-off); inconclusive = no clear call, values can overlap the other calls; inactive = mostly above about 0.92. The list shows a part of the results.

Assay: chemical genetic growth profiling, strain panel (AID 1159580);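 also: tested at 20 µM; growth read once vehicle control cultures reached saturation at 30 °C; 1 = growth at the plate median or of vehicle wells; lower values mean less growth of the strain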
Settings: S. cerevisiae deletion strains, growth OD

Measured: normalized growth

CC1(C)C2CC(=O)[C@]3(C)C(CC[C@@]4(C)[C@H](c5ccoc5)OC(=O)[C@H]5O[C@]543)[C@@]2(C)C(=O)C[C@H]1O (stereo not given in full)
inactive: locus YAL013W, strain DEP1, hits give low values 1.03 | locus YAL021C, strain ccr4, hits give low values 1.01 | locus YAL026C, strain drs2, hits give low values 1 | locus YAL030W, strain snc1, hits give low values 1.01 | locus YBL061C, strain skt5, hits give low values 1 | locus YBR009C, strain hhf1, hits give low values 0.992 | locus YBR021W, strain FUR4, hits give low values 0.995 | locus YBR023C, strain chs3, hits give low values 1.02 | locus YBR171W, strain sec66, hits give low values 1.01 | locus YBR229C, strain ROT2, hits give low values 1 | locus YBR231C, strain swc5, hits give low values 1 | locus YBR279W, strain paf1, hits give low values 1.01 | locus YCL011C, strain gbp2, hits give low values 1.02 | locus YCL016C, strain dcc1, hits give low values 1.01 | locus YCL029C, strain bik1, hits give low values 1.01 | locus YCL061C, strain MRC1, hits give low values 1 | locus YCL069W, strain vba3, hits give low values 1.01 | locus YCR088W, strain abp1, hits give low values 1.01 | locus YDL005C, strain med2, hits give low values 1 | locus YDL035C, strain GPR1, hits give low values 0.975 | locus YDL040C, strain nat1, hits give low values 1 | locus YDL074C, strain BRE1, hits give low values 1.03 | locus YDL101C, strain DUN1, hits give low values 1.03 | locus YDL185W, strain tfp1, hits give low values 1.02 | locus YDL192W, strain arf1, hits give low values 1.01 | locus YDR001C, strain nth1, hits give low values 1 | locus YDR069C, strain doa4, hits give low values 0.995 | locus YDR101C, strain arx1, hits give low values 1 | locus YDR137W, strain rgp1, hits give low values 1.06 | locus YDR150W, strain NUM1, hits give low values 1 | locus YDR159W, strain sac3, hits give low values 1.01 | locus YDR162C, strain NBP2, hits give low values 0.983 | locus YDR195W, strain ref2 0.977 | locus YDR297W, strain sur2, hits give low values 1.01 | locus YDR318W, strain mcm21, hits give low values 1.01 | locus YDR334W, strain swr1, hits give low values 1.01 | locus YDR335W, strain msn5, hits give low values 0.999 | locus YDR388W, hits give low values 1.01 | locus YDR392W, strain spt3, hits give low values 1.01 | locus YDR502C, strain sam2, hits give low values 1.02 | locus YEL003W, strain gim4, hits give low values 1.01 | locus YEL037C, strain rad23, hits give low values 1 | locus YEL061C, strain CIN8 (second series), hits give low values 0.996 | locus YEL061C, strain CIN8, hits give low values 1 | locus YER015W, strain faa2, hits give low values 0.995 | locus YER016W, strain bim1, hits give low values 1.01 | locus YER110C, hits give low values 1.02 | locus YER111C, strain swi4, hits give low values 1.01 | locus YER155C, strain BEM2 (second series), hits give low values 1.02 | locus YER155C, strain BEM2, hits give low values 1 | locus YER167W, strain BCK2, hits give low values 0.993 | locus YFR010W, strain ubp6, hits give low values 0.997 | locus YGL078C, strain dbp3, hits give low values 1.01 | locus YGL086W, strain mad1, hits give low values 1.01 | locus YGL167C, strain pmr1, hits give low values 1.01 | locus YGL173C, strain kem1, hits give low values 1.02 | locus YGL227W, strain vid30, hits give low values 1.01 | locus YGL240W, strain doc1, hits give low values 1.03 | locus YGL248W, strain PDE1, hits give low values 1.03 | locus YGL253W, strain hxk2, hits give low values 1 | locus YGR078C, strain PAC10, hits give low values 1.03 | locus YGR135W, strain pre9, hits give low values 1.01 | locus YGR252W, strain gcn5, hits give low values 0.993 | locus YHR013C, strain ard1, hits give low values 1.01 | locus YHR027C, strain rpn1, hits give low values 1.01 | locus YHR030C, strain SLT2, hits give low values 0.992 and 1.02 | locus YHR079C, strain IRE1 (second series), hits give low values 1.02 | locus YHR079C, strain IRE1, hits give low values 1.02 | locus YHR094C, strain hxt1, hits give low values 1.02 | locus YHR129C, strain ARP1, hits give low values 1.01 | locus YHR142W, strain chs7, hits give low values 0.999 | locus YHR200W, strain rpn10, hits give low values 1.01 | locus YIL066C, strain RNR3, hits give low values 0.979 | locus YIL073C, strain SPO22, hits give low values 1.03 | locus YIL125W, strain kgd1, hits give low values 1.01 | locus YIR030C, strain dcg1, hits give low values 1.02 | locus YJL092W, strain hpr5, hits give low values 1 | locus YJL095W, strain BCK1 (second series), hits give low values 1.01 | locus YJL095W, strain BCK1, hits give low values 1.06 and 1.03 | locus YJL115W, strain asf1, hits give low values 1 | locus YJL129C, strain trk1, hits give low values 1.03 | locus YJL134W, strain LCB3, hits give low values 0.999 | locus YJL154C, strain vps35, hits give low values 1 | locus YJL164C, strain tpk1, hits give low values 1 | locus YJL166W, strain qcr8, hits give low values 1.01 | locus YJL168C, strain set2, hits give low values 1.01 | locus YJL187C, strain SWE1 (second series), hits give low values 1.05 | locus YJR043C, strain POL32, hits give low values 0.963 | locus YJR066W, strain TOR1, hits give low values 0.956 | locus YJR075W, strain HOC1, hits give low values 1.03 | locus YKL009W, strain mrt4, hits give low values 1.03 | locus YKL068W, hits give low values 1.01 | locus YKL085W, strain MDH1 (second series), hits give low values 1 | locus YKL085W, strain MDH1, hits give low values 1 | locus YKL160W, strain elf1, hits give low values 1.01 | locus YKL190W, strain CNB1, hits give low values 1.01 | locus YKR001C, strain vps1, hits give low values 1.05 | locus YKR026C, strain gcn3, hits give low values 1 | locus YKR091W, strain srl3, hits give low values 1 | locus YLL001W, strain dnm1, hits give low values 1.01 | locus YLL026W, hits give low values 1.01 | locus YLL041C, strain sdh2, hits give low values 0.998 | locus YLR027C, strain aat2, hits give low values 1.01 | locus YLR039C, strain RIC1, hits give low values 1.02 | locus YLR058C, strain SHM2, hits give low values 1.02 | locus YLR102C, strain apc9, hits give low values 1.02 | locus YLR113W, strain HOG1, hits give low values 0.981 | locus YLR221C, strain rsa3, hits give low values 1 | locus YLR258W, strain gsy2, hits give low values 1.01 | locus YLR262C, strain YPT6 (second series), hits give low values 0.982 | locus YLR262C, strain YPT6, hits give low values 1 | locus YLR268W, strain sec22, hits give low values 1.02 | locus YLR320W, strain mms22, hits give low values 1.01 | locus YLR330W, strain CHS5, hits give low values 1 | locus YLR342W, strain FKS1 (second series), hits give low values 0.988 | locus YLR342W, strain FKS1, hits give low values 1.01 | locus YLR357W, strain rsc2, hits give low values 0.994 | locus YLR370C, strain arc18, hits give low values 0.996 | locus YLR371W, strain rom2, hits give low values 1.02 | locus YLR384C, strain iki3, hits give low values 1.01 | locus YLR418C, strain cdc73, hits give low values 1.03 | locus YML016C, strain PPZ1, hits give low values 0.997 | locus YML032C, strain rad52, hits give low values 1.01 | locus YML120C, strain ndi1, hits give low values 1.01 | locus YML124C, strain tub3, hits give low values 1.01 | locus YMR058W, strain fet3, hits give low values 1 | locus YMR078C, strain ctf18, hits give low values 1.02 | locus YMR125W, strain sto1, hits give low values 1.02 | locus YMR129W, hits give low values 1.02 | locus YMR205C, strain PFK2, hits give low values 1 | locus YMR223W, strain ubp8, hits give low values 1.01 | locus YMR231W, strain pep5, hits give low values 1.01 | locus YMR263W, strain SAP30, hits give low values 1.04 | locus YMR307W, strain GAS1, hits give low values 1.04 | locus YNL067W, strain RPL9B, hits give low values 1.05 | locus YNL071W, strain lat1, hits give low values 1 | locus YNL153C, strain GIM3, hits give low values 1.04 | locus YNL183C, strain NPR1, hits give low values 0.962 | locus YNL209W, strain ssb2, hits give low values 0.997 | locus YNL233W, strain BNI4, hits give low values 1.04 | locus YNL248C, strain rpa49, hits give low values 1.02 | locus YNL250W, strain rad50, hits give low values 1.02 | locus YNL271C, strain bni1, hits give low values 1.01 | locus YNL298W, strain CLA4, hits give low values 1.02 | locus YNL307C, strain MCK1, hits give low values 1.02 | locus YNL322C, strain KRE1 (second series), hits give low values 1.03 | locus YNR049C, strain mso1, hits give low values 0.995 | locus YNR052C, strain pop2, hits give low values 1.02 | locus YOL012C, strain htz1 2.06 | locus YOL147C, strain pex11, hits give low values 1.02 | locus YOR001W, strain rrp6, hits give low values 0.995 | locus YOR061W, strain CKA2, hits give low values 0.999 | locus YOR069W, strain VPS5, hits give low values 1.01 | locus YOR070C, strain gyp1, hits give low values 1.01 | locus YOR080W, strain dia2, hits give low values 0.997 | locus YOR083W, strain WHI5, hits give low values 1.01 | locus YOR106W, strain vam3, hits give low values 1 | locus YOR136W, strain idh2, hits give low values 1.03 | locus YOR144C, strain elg1, hits give low values 1.01 | locus YOR184W, strain ser1, hits give low values 1.01 | locus YOR231W, strain MKK1, hits give low values 1.02 | locus YOR265W, strain rbl2, hits give low values 0.99 | locus YOR270C, strain vph1, hits give low values 0.948 | locus YOR290C, strain snf2, hits give low values 1.01 | locus YOR316C, strain cot1, hits give low values 1.01 | locus YPL051W, strain arl3, hits give low values 1.01 | locus YPL078C, strain atp4, hits give low values 1.01 | locus YPL106C, strain sse1, hits give low values 1.01 | locus YPL240C, strain hsp82, hits give low values 1.02 | locus YPL256C, strain CLN2, hits give low values 1.01 | locus YPR119W, strain clb2, hits give low values 1.01 | locus YPR141C, strain kar3, hits give low values 1.01 | locus YPR163C, strain tif3, hits give low values 1.01 | locus YPR167C, strain met16, hits give low values 1.01 | strain wtn01, hits give low values 1.02
